{"source": "PubChem BioAssay AID652126", "about": "(The Scripps Research Institute Molecular Screening Center, 2013)", "note": "The whole screen tested about 370,000 compounds, of which about 3,700 (1%) were called active. The full list was thinned out, with actives kept by preference. Unmarked numbers belong to inactive results.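 How the source made its calls: active means activation above the mean over all tested compounds plus 3 SD (cut at about 0.9% in these data); inactive means the rest.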"}
{"test_system": "Nuclear hormone receptor DAF-12 (Strongyloides stercoralis)", "assay": "S. stercoralis DAF-12 nuclear receptor activators, primary screen, cell-based, luminescence, HEK293, GRIP1 co-expression, lit1-tk-luc (AID 652126);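 further: 0% = DMSO-only wells and 100% = 3 µM delta7-dafachronic acid wells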", "conditions": "HEK293 ssDAF-12/GRIP1 lit1-tk-luc reporter, at 6.8 µM, hits give high values, % of 3 µM dafachronic acid response"}
{"smiles": "CCN(CC)c1nc(-c2ccccc2)cc(C(F)(F)F)c1C#N", "activation": "-0.98%"}
{"smiles": "Cc1cc(NS(=O)(=O)c2ccc(NC(=O)CSc3nnc(-c4ccc(C(C)(C)C)cc4)n3Cc3ccco3)cc2)nc(C)n1", "activation": "-1.29%"}
{"smiles": "COc1ccc(C2c3[nH]c4ccccc4c3CCN2CCCn2cccn2)cc1C", "note": "(stereo not drawn)", "activation": "0.43%"}
{"smiles": "Cc1ccnc(Nc2nc3ccccc3s2)n1", "activation": "1.25% (active)"}
{"smiles": "O=C(NCCCc1ccccc1)[C@H](Cc1ccccc1)NC1(C(=O)NCCc2c[nH]c3ccccc23)CCC1", "activation": "-0.89%"}
{"smiles": "CN(CCO)c1cccc2c1S(=O)(=O)N(Cc1cn(Cc3ccc(C(F)(F)F)cc3)nn1)Cc1ccccc1O2", "activation": "-0.96%"}
{"smiles": "CCC(NC(=O)c1cc(COc2ccc(F)c(F)c2)on1)c1ccncc1", "note": "(stereo not drawn)", "activation": "-0.62%"}
{"smiles": "CCC(C)(C)NC(=O)CN(C(=O)CCC(=O)Nc1nccs1)c1ccc2c(c1)OCO2", "activation": "1.27% (active)"}
{"smiles": "Cc1cccc(C2c3[nH]c4ccccc4c3CCN2C(=O)c2cc(-c3cccn3C)n[nH]2)n1", "note": "(stereo not drawn)", "activation": "-0.27%"}
{"smiles": "S=C(NN=Cc1ccccn1)Nc1ccccn1", "activation": "1.63% (active)"}
{"smiles": "Cc1ccc(-n2c(SCC(=O)Nc3ccc(S(=O)(=O)Nc4nccs4)cc3)nnc2-c2ccccn2)cc1", "activation": "-0.88%"}
{"smiles": "COc1ccc(S(=O)(=O)N2CCOCC2)cc1C(=O)NC1CCCCC1", "activation": "-1.6%"}
{"smiles": "CCSC1=C(C#N)C(=O)n2c1cc1c2CCCC1", "activation": "-0.32%"}
{"smiles": "COC(=O)C(C)Oc1ccc2c(-c3cccc([N+](=O)[O-])c3)cc(=O)oc2c1", "note": "(stereo not drawn)", "activation": "-1.35%"}
{"smiles": "CCCCCCN1CCS(=O)(=O)N(Cc2ccc(C(F)(F)F)cc2)C(C(=O)OC)C1", "note": "(stereo not drawn)", "activation": "-0.61%"}
{"smiles": "O=C(Cn1cnc([N+](=O)[O-])n1)NCCc1ccccc1", "activation": "-1.02%"}
{"smiles": "CC(NCc1ccco1)C(=O)N1CCCCC1", "note": "(stereo not drawn)", "activation": "-1.35%"}
{"smiles": "CC1CCN(c2ccc(C(=O)O)cc2NS(=O)(=O)c2ccc(Br)s2)CC1", "activation": "-1.7%"}
{"smiles": "COc1ccc(C#CCNCc2ccc(OC)cc2OC)cc1", "activation": "-1.38%"}
{"smiles": "C=CCN(Cc1ccc2c(c1)OCO2)C(C#CC1CC1)C(C)(C)C", "note": "(stereo not drawn)", "activation": "-1.38%"}
{"smiles": "O=S1(=O)c2c(cccc2N2CC[C@H](O)C2)O[C@@H]2CCN1C2", "activation": "-0.61%"}
{"smiles": "CC(C)Oc1ccc(C(=O)NCC(=O)Nc2ccc3c(c2)CCC3)cc1", "activation": "-0.37%"}
{"smiles": "COCC(=O)N[C@@H]1C[C@@H]2O[C@@H](CO)CC[C@@H]2O[C@@H]1CCc1ccc(-c2ccccc2)cc1", "activation": "-1.17%"}
{"smiles": "O=C(NCCCc1ccccc1)c1cc(COc2c(F)cccc2F)on1", "activation": "-0.16%"}
{"smiles": "N/C(=N\\OC(=O)Nc1ccccc1)c1ccno1", "activation": "5.22% (active)"}
{"smiles": "CCCC[C@H](C(=O)N(CC)c1ccccc1)[C@@H](O)c1ccc2ccccc2c1", "activation": "-1.15%"}
{"smiles": "CC(CCN1CCC(C(O)(c2ccccc2)c2ccccc2)CC1)Oc1ccc(C(F)(F)F)cc1", "note": "(stereo not drawn)", "activation": "-0.69%"}
{"smiles": "Cc1cccc(-n2cnc(C(=O)NNC(=S)Nc3ccccc3)c2)n1", "activation": "-1.77%"}
{"smiles": "CCC(=O)c1c(CC)c2n3c1=CC[C@H]3CC(Br)C=2", "note": "(stereo partly drawn)", "activation": "-1.9%"}
{"smiles": "CC(NC(=O)COC(=O)c1ccc2ccccc2n1)c1ccccc1", "note": "(stereo not drawn)", "activation": "-0.49%"}
{"smiles": "COC(=O)c1cc(S(=O)(=O)N2CCN(c3ccccc3C)CC2)cn1C", "activation": "-1.46%"}
{"smiles": "COc1ccc(OC)c(S(=O)(=O)NCCC(C)C)c1", "activation": "1.47% (active)"}
{"smiles": "COC(=O)C1CCN(C(=O)COC(=O)c2cc(S(=O)(=O)N3CCOCC3)ccc2C)CC1", "activation": "-1.23%"}
{"smiles": "O=C(CCS(=O)(=O)c1ccccc1)Nc1ccc(Cl)c(Cl)c1", "activation": "-1.34%"}
{"smiles": "Cc1cc(S(=O)(=O)NCc2ccccn2)c(Cl)cc1Cl", "activation": "-1.84%"}
{"smiles": "COc1ccccc1-c1nnc(NC(=O)c2ccc3ncsc3c2)o1", "activation": "0.27%"}
{"smiles": "Cc1cccc(NC(=O)c2cccc(C(=O)Nc3cccc(C)c3C)n2)c1C", "activation": "-0.53%"}
{"smiles": "COC(=O)C1CN(CCc2ccccc2)CCS(=O)(=O)N1Cc1ccc(F)cc1", "note": "(stereo not drawn)", "activation": "-0.95%"}
{"smiles": "O=C(Cn1c(-c2ccc(Cl)cc2)noc1=O)N1CCN(c2ccccc2F)CC1", "activation": "-0.84%"}
{"smiles": "CNc1nc(Nc2ccc(C)c(Cl)c2)nc(N)c1[N+](=O)[O-]", "activation": "2.25% (active)"}
{"smiles": "Cc1cc(NC(=O)c2ccco2)c(=O)n(Cc2c(F)cccc2Cl)c1", "activation": "-1.23%"}
{"smiles": "Cc1ccc(C(=O)C2CCN(CC(=O)NCCC(C)C)CC2)cc1", "activation": "-1.67%"}
{"smiles": "CC(c1ccccn1)N(C)C(=O)c1ccc2nc(Cc3cccc(Cl)c3)oc2c1", "note": "(stereo not drawn)", "activation": "0.07%"}
{"smiles": "O=C(c1cccc(C(F)(F)F)c1)N1CC[C@H]2[C@H](CCCN2Cc2cc(F)cc(F)c2)C1", "activation": "-1.1%"}
{"smiles": "CC(C)c1ccc(C=NNc2ccc([N+](=O)[O-])cn2)cc1", "activation": "1.01% (active)"}
{"smiles": "CCOc1ccc(N(CC(=O)Nc2c(C)n(C)n(-c3ccccc3)c2=O)S(=O)(=O)c2ccc(Cl)s2)cc1", "activation": "-0.93%"}
{"smiles": "C=CCn1c(SCC(=O)NCC2CCCO2)nc2sc(C)c(C)c2c1=O", "note": "(stereo not drawn)", "activation": "2.74% (active)"}
{"smiles": "O=C(CCl)NC1CCCCN(Cc2cccc(C(F)(F)F)c2)C1=O", "note": "(stereo not drawn)", "activation": "-1.24%"}
{"smiles": "N#Cc1c(NC(=O)c2ccc(N3CCOCC3)c([N+](=O)[O-])c2)sc2c1CCCC2", "activation": "-1.7%"}
{"smiles": "CNc1ccc([N+](=O)[O-])cc1C(=O)O", "activation": "-1.81%"}
{"smiles": "Cn1c(SCC(=O)c2cccs2)nnc1-c1ccco1", "activation": "-0.1%"}
{"smiles": "COCC(=O)N1CCc2ccc(NC(=O)c3ccccc3Cl)cc2C1", "activation": "-1.31%"}
{"smiles": "Nn1c(SCC(=O)N2c3ccccc3Sc3ccccc32)nnc1-c1n[nH]c2c1CCC2", "activation": "-1.79%"}
{"smiles": "CCc1ccc(NC(=O)N2CCc3ccccc3C2)cc1", "activation": "1.53% (active)"}
{"smiles": "CCOC(=O)[C@@]12CN(C(=O)OC(C)(C)C)CC=C1N(Cc1ccc(OC)cc1)C(=O)[C@H]2CC(=O)NCc1ccc(OC)c(OC)c1", "activation": "-0.75%"}
{"smiles": "Cc1ccccc1NC(=O)COC(=O)c1ccc(Sc2ncn[nH]2)c([N+](=O)[O-])c1", "activation": "-1.78%"}
{"smiles": "Nc1ccccc1/C=N\\N=C/c1ccccc1N", "activation": "1.95% (active)"}
{"smiles": "Cc1ccc(Cn2cc(COC(=O)N(C)Cc3ccccc3)nn2)cc1", "activation": "-0.46%"}
